Assay [1] is described as follows: small molecules captured by biotinylated probe aFSTL3 – biochemical, small-molecule microarray, fluorescence 635/667, stem cell growth factor project, primary screen (AID 1064).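 Further: measures binding of the biotinylated anti-FSTL3 antibody to printed compounds.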 The note with it: higher = more signal.
A short description of assay [2]: binders from COS7 lysate, DM2A8 probe, primary screen, torsin A project, cell lysate, small-molecule microarray, fluorescence 635/667 (AID 1065). The note with it: higher = more signal, COS7 lysate expressing mutant human TOR1A.
A short description of assay [3]: small molecules captured by biotinylated probe aFGF2 – biochemical, small-molecule microarray, fluorescence 635/667, stem cell growth factor project, primary screen (AID 1067).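 Further: measures binding of biotinylated aFGF2 protein to printed compounds on slides; z-score merges feature fluorescence and signal-to-noise across triplicate slides.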 The conditions noted are these: higher = more signal.
Assay [4] can be described thus: small molecules captured by biotinylated probe aFGF10 – biochemical, small-molecule microarray, fluorescence 635/667, stem cell growth factor project, primary screen (AID 1071).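 Further: score merges 667 nm spot intensity and signal to noise from triplicate slides.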 The note with it: higher = more signal.
In assay [5] the target is Neurogenic locus notch homolog protein 2 (Homo sapiens) (UniProt Q04721). The experiment in a line: small molecules binding Notch2 protein – biochemical, small-molecule microarray, 635 nm fluorescence, stem cell growth factors, primary screen (AID 1073). The conditions noted are these: higher = more signal.
Assay [6] has as its target Pro-neuregulin-1, membrane-bound isoform (Homo sapiens) (UniProt Q02297). The assay is described as follows: small molecules binding neuregulin-1 protein – biochemical, small-molecule microarray, fluorescence 635/667, psychiatric disease protein project, primary screen (AID 1075).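 Further: score combines 667 nm spot fluorescence with signal to noise.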 The conditions noted are these: NRG1 binding, 635 nm fluorescence, higher = more signal.
Assay [7] concerns Neuregulin-1 EGF-like domain. The experiment in a line: small molecules binding NRG1 EGF domain – biochemical, small-molecule microarray, 635 nm fluorescence, primary screen (AID 1081).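 Further: binding of the protein to compounds printed on small-molecule microarray slides.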 The conditions noted are these: higher = more signal.
Assay [8] can be described thus: FRG1 expression reporter modulators in myotubes – cell-based, C2C12 myotubes, firefly/Renilla luciferase, luminescence, FRG1 inhibition for FSHD, primary screen (AID 1084). The conditions noted are these: FRG1 promoter luciferase, higher = more signal, called active from +8 up or from −8 down.
Assay [9] can be described thus: small molecules captured by biotinylated probe aFST – biochemical, small-molecule microarray, fluorescence 635/667, stem cell growth factor project, primary screen (AID 1086).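 Further: score merges 667 nm fluorescence with signal-to-noise of each printed compound spot.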 The conditions noted are these: higher = more signal.
Assay [10] can be described thus: binders of probe aHhip on microarray, primary screen, stem cell growth factor project, biochemical, small-molecule microarray, fluorescence 635/667 (AID 1087).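 Further: score merges spot fluorescence at 667nm with spot signal to noise ratio.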 The conditions noted are these: higher = more signal.
For assay [11], the system named is PRMT1 (protein arginine N-methyltransferase 1). The experiment in a line: small molecules binding arginine methyltransferase PRMT1 – biochemical, small-molecule microarray, 635 nm fluorescence, primary screen (AID 1088).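 Further: binding of Prmt1 protein to compounds spotted on small-molecule microarray slides.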 The note with it: higher = more signal.
Assay [12] is described as follows: growth effects on S. cerevisiae YJM789 – YJM789 clinical isolate, OD600, 24 h, basal, primary screen (AID 1089).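 Further: growth of clinical yeast isolate S. cerevisiae YJM 789 seeded 1000 cells per well; test concentration not given here.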 The conditions noted are these: higher = more signal, called active from +8 up or from −8 down.
Assay [13] is described as follows: S. pombe growth modifiers, basal conditions – strain 972, OD600, 24 h, no modulator, primary screen (AID 1090).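 Further: basal condition with compound alone and no growth modifier present; test concentration not given here.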 The note with it: S. pombe 972 growth, higher = more signal, called active from +8 up or from −8 down.
Assay [14] can be described thus: budding yeast growth modifiers under rapamycin – strain BY4716, OD600, 96 h, primary screen (AID 1091). Further: test concentration not given here. The conditions noted are these: S. cerevisiae BY4716 + rapamycin, higher = more signal, called active from +8 up or from −8 down.
In assay [15] the target is Torsin-1A-interacting protein 2 (Homo sapiens) (UniProt Q8NFQ8). The assay is described as follows: small molecules binding lysate-expressed LULL1 – cell lysate, human LULL1 lysate, 635/667 nm fluorescence, primary screen (AID 1092).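 Further: probe is lysate of COS7 cells overexpressing human LULL1; score merges per-feature 667 nm fluorescence with signal-to-noise.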 The note with it: small-molecule microarray, hLULL1 lysate binding, 635 nm fluorescence; higher = more signal.
A short description of assay [16]: optical density change of DRC41 E. coli – strain DRC41, OD650, 24 h, E. coli filamentation project, primary screen (AID 1093).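 Further: MC1000 strain lacking acrAB efflux and sulA so SOS filamentation is blocked; test concentration not given here.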 The note with it: E. coli DRC41 growth, higher = more signal, called active from +8 up or from −8 down.
The nature of assay [17]: probe aLefty2 binding to arrayed compounds – biochemical, biotinylated probe, 635/667 nm fluorescence, primary screen (AID 1094).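 Further: score merges spot fluorescence near 667 nm with spot signal-to-noise ratio.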 The note with it: small-molecule microarray, higher = more signal.
In assay [18] the test system is Noggin (protein binding on small-molecule microarray). The assay is described as follows: small molecules binding Noggin protein – biochemical, 635/667 nm fluorescence, primary screen (AID 1095).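 Further: score merges 667 nm feature fluorescence with signal to noise over triplicate slides.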 The note with it: 635 nm fluorescence, higher = more signal.
The target in assay [19] is Neurogenic locus notch homolog protein 3 (Homo sapiens) (UniProt Q9UM47). The assay is described as follows: small molecules binding NOTCH3 protein – biochemical, 635/667 nm fluorescence, primary screen (AID 1096). The note with it: small-molecule microarray, 635 nm fluorescence, higher = more signal.
A short description of assay [20]: probe aEGFR binding to arrayed compounds – biochemical, biotinylated probe, 635/667 nm fluorescence, primary screen (AID 1097).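 Further: probe is a biotinylated anti-EGFR antibody binding compounds printed on slides; score combines fluorescence near 667 nm and signal to noise of each spot.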 The conditions noted are these: small-molecule microarray, higher = more signal.

Activity calls are given as the source filed them.

Chain of Pro-neuregulin-1, membrane-bound isoform (Homo sapiens) (Q02297 whole entry, looked up, the tested form may be a part, canonical isoform): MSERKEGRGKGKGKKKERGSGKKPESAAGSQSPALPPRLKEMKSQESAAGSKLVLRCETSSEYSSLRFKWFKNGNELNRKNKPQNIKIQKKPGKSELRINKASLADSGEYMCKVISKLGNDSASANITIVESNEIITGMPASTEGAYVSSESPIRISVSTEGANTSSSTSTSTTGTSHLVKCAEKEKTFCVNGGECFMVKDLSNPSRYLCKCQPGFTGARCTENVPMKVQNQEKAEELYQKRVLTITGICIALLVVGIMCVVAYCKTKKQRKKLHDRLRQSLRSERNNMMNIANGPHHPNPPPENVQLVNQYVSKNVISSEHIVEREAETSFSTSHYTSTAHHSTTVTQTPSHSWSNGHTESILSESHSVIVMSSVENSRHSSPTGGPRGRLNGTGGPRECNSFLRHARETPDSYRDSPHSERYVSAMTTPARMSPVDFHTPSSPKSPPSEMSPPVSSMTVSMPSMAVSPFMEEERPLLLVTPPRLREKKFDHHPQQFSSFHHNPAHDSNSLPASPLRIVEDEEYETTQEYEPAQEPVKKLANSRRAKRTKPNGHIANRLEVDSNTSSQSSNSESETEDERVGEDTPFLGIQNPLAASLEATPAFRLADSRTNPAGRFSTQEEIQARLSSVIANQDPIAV
Chain of Torsin-1A-interacting protein 2 (Homo sapiens) (Q8NFQ8 whole entry, looked up): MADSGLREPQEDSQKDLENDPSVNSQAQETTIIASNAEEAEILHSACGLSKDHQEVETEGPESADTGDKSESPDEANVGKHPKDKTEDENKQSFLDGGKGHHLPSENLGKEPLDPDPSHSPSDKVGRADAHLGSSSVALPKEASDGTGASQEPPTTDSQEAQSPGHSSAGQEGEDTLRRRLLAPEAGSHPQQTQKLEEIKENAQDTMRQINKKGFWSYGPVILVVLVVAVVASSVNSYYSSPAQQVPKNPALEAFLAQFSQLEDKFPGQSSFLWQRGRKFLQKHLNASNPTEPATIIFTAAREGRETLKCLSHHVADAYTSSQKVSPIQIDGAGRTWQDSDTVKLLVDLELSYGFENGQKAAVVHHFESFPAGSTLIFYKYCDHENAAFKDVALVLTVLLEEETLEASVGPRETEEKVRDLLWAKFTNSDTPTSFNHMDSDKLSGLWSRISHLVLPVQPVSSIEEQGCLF
Chain of Neurogenic locus notch homolog protein 2 (Homo sapiens) (Q04721 whole entry, looked up, canonical isoform): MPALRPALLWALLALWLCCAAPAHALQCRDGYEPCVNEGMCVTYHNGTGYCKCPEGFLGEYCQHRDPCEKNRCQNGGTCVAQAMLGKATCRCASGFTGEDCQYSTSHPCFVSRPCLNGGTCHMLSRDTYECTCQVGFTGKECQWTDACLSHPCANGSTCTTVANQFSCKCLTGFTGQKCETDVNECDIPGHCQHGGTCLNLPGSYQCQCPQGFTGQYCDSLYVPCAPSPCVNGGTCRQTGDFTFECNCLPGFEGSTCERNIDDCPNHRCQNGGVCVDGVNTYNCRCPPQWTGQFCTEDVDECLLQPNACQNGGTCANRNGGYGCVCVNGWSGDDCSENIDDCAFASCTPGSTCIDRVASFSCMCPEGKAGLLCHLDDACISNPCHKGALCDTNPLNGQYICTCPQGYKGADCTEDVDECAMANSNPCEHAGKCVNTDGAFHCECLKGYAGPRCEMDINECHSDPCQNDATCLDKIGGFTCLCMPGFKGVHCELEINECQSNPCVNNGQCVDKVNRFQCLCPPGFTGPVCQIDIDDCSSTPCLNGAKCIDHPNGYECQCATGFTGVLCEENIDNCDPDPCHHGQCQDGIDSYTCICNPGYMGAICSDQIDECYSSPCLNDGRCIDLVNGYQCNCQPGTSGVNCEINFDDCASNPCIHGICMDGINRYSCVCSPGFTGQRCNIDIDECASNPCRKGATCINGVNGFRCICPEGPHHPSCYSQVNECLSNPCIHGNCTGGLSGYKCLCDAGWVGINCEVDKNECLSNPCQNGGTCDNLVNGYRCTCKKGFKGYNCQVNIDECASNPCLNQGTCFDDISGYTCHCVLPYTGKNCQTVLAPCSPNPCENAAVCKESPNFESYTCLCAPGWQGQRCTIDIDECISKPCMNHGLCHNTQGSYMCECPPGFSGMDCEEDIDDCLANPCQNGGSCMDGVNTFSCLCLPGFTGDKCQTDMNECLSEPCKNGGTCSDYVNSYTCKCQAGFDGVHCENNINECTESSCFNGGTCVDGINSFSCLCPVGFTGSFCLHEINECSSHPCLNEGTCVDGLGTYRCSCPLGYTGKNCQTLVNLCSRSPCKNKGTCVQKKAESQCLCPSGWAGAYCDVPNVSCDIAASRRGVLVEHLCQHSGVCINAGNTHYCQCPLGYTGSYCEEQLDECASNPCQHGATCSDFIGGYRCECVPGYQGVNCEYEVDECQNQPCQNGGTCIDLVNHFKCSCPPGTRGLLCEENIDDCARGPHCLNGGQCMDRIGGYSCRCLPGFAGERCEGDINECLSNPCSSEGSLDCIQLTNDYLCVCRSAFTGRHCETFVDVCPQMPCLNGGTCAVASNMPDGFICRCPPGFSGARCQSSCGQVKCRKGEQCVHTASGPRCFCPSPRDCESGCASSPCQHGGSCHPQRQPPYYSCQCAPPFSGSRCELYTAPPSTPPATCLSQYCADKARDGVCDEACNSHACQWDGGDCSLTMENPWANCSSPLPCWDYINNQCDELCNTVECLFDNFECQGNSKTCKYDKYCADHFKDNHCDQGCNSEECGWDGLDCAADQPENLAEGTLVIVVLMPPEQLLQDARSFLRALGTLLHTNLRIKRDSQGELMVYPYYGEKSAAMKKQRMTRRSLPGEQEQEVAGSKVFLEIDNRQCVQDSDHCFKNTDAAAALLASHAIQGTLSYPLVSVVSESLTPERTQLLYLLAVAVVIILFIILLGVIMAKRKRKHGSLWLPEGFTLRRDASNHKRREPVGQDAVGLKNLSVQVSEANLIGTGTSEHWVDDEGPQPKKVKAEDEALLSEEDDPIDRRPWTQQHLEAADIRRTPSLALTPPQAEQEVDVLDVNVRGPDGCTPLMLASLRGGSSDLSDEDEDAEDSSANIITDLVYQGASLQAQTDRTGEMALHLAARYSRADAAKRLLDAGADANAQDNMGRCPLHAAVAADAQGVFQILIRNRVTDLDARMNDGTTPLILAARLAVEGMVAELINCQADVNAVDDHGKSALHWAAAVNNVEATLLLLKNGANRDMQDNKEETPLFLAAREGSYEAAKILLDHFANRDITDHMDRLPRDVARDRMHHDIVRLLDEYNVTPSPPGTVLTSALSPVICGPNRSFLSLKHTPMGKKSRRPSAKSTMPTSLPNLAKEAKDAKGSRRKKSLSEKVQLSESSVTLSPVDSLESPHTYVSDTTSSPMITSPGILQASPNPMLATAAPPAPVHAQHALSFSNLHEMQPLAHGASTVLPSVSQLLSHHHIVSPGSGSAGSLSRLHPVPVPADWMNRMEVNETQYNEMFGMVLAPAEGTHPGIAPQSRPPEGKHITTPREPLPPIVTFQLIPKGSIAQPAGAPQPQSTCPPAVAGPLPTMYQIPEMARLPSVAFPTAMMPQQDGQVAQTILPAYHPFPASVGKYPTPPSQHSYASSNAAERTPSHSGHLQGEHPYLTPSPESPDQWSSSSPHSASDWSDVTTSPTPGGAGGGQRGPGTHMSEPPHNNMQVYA

With `CC(C)(C)OC(=O)CC[C@]1(C(=O)N2CCOCC2)N=C(c2ccc(OCCCO)cc2)O[C@H]1c1ccccc1`, the composite z-score was -0.209 in [1]; 0.177 in assay [2]; -0.0601 in assay [3]; 0.724 in assay [4]; 0.819 in assay [5]; 0.526 in assay [6]. Also, the composite z-score in [7] is 0.548; in assay [9], 0.534; in assay [10] it was 0.0695; in assay [11], 0.587; in [15], 2.52; in [17], 0.0038. The composite z-score is 1.26 in [18], 0.348 in [19] and -0.0656 in assay [20]. For the same compound, the z-score was -2.64 (inactive) in [8]; 0.0164 (inactive) in [12]; -0.988 (inactive) in [13]; -0.439 (inactive) in assay [14]; 0.961 (inactive) in assay [16].
For the compound `CCCCN1CC=CC23O[C@@H]4C=CCOC(=O)[C@@H]4[C@H]2C(=O)N(CCCO)[C@@H]3C1=O` (stereo not given in full), the composite z-score was 0.594 in [1]; -0.0489 in assay [2]; -0.137 in assay [3]; -0.423 in assay [4]; -1.51 in assay [5]; 1.03 in assay [6]. The composite z-score is 1.54 in assay [7]; -0.488 in [9]; -0.134 in assay [10]; 0.412 in assay [11]; 2.41 in assay [15]; -0.145 in [17]. The composite z-score in [18] was -0.957; in assay [19], -0.366; in assay [20], -0.285. The z-score was 0.0518 (inactive) in assay [8]; 0.228 (inactive) in [12]; -0.399 (inactive) in assay [13]; -0.191 (inactive) in assay [14]; 1.42 (inactive) in [16].
`C=CCN1C(=O)[C@@]2(O[C@@H](CCO)[C@H]([Si](C)(C)c3ccc(OC)cc3)[C@H]2C)c2cc(N3C(=O)c4ccccc4Oc4ccccc43)ccc21`: the composite z-score in assay [1] is -0.033; in assay [2] it was 0.0892; in assay [3], -0.0491; in assay [4] it was 0.907; in assay [5], 0.166; in assay [6], 0.402. Also, the composite z-score is 0.882 in assay [7]; -0.204 in [9]; -0.261 in assay [10]; 0.0455 in assay [11]; 1.65 in [15]; -0.0665 in assay [17]. The results for the composite z-score in [18], in assay [19] and in assay [20] were 0.514, 0.612 and -0.135, respectively. Also, the z-score is -1.94 (inactive) in assay [8]; 1.34 (inactive) in assay [12]; 0.237 (inactive) in assay [13]; 9.42 (active) in assay [14]; 2.15 (inactive) in [16].
Take `CC(C)CCC[C@@H](C)[C@H]1CC[C@@]2(C)C3=C(CC[C@]12C)[C@@]1(C)CC[C@H](OC(=O)c2ccc(Br)cc2)C(C)(C)C1CC3` (stereo not given in full): the composite z-score in [1] is -0.571; in [2], 0.193; in assay [3], -0.128; in [4], 0.541; in assay [5] it was 0.5; in assay [6] it was 0.0933. In addition, the composite z-score in [7] is 0.439; in assay [9] it was 0.0941; in assay [10], -0.126; in assay [11] it was 0.739; in assay [15], 0.172; in assay [17] it was -0.0542. In addition, the values for the composite z-score in assay [18], in assay [19] and in [20] were 0.326, 0.888 and -0.0333, respectively. Moreover, the z-score in [8] was -0.879 (inactive); in assay [12], -1.15 (inactive); in [13], -1.28 (inactive); in assay [14], -0.346 (inactive); in [16], 2.77 (inactive).
With `CC(C)N1CC=CC23O[C@@H]4C=CCCOC(=O)C4[C@H]2C(=O)N(CCO)[C@@H]3C1=O` (stereo not given in full), the composite z-score in assay [1] was 0.108; in [2] it was 2.11; in [3], -0.177; in assay [4], -0.351; in [5], -0.537; in assay [6] it was -0.637. The composite z-score was 0.606 in assay [7]; -0.398 in [9]; -0.0939 in assay [10]; 0.291 in [11]; -0.805 in [15]; -0.145 in [17]. Moreover, the composite z-score in assay [18] is -0.736; in assay [19], -0.362; in assay [20], -0.203. Besides, the z-score in assay [8] is -0.286 (inactive); in [12], -0.631 (inactive); in [13], -0.349 (inactive); in assay [14], -1.2 (inactive); in [16], 2.99 (inactive).
As for `CCCNC(=O)[C@@]1(c2ccc([N+](=O)[O-])cc2)CC(=O)N(C2CCCCC2)[C@@H]1c1ccc(CO)cc1I`, the composite z-score came to 0.368 in [1]; 0.983 in [2]; 0.091 in assay [3]; 0.599 in assay [4]; 0.96 in assay [5]; 0.456 in assay [6]. Moreover, the composite z-score was 1.21 in [7]; 0.29 in assay [9]; -0.0994 in assay [10]; 1.48 in [11]; 2.52 in [15]; -0.0649 in assay [17]. The composite z-score came out at 1.5 in [18], 0.976 in [19] and 0.0592 in [20]. Also, the z-score in assay [8] is -0.546 (inactive); in assay [12], -1.58 (inactive); in assay [13], 0.503 (inactive); in assay [14], 1.93 (inactive); in assay [16], 0.422 (inactive).
`COc1ccc(C(O)C2C=CC3C(=O)N(Cc4ccccc4)C(=O)C3N2n2cnnc2)c2ccccc12` (stereo not given): the composite z-score was 0.487 in assay [1]; 1.07 in [2]; -0.0876 in assay [3]; -0.522 in assay [4]; -0.782 in assay [5]; 1.81 in assay [6]. Further, the composite z-score in assay [7] is 1.32; in assay [9], 0.623; in assay [10] it was -0.162; in assay [11], 1.17; in [15], 2.81; in [17] it was -0.238. The composite z-score in [18] was -0.641; in [19], 0.556; in assay [20], -0.175. Further, the z-score in assay [8] was 0.422 (inactive); in assay [12], -0.346 (inactive); in [13], 0.0768 (inactive); in assay [14] it was -0.282 (inactive); in assay [16] it was -0.671 (inactive).
`[N-]=[N+]=NCc1ccccc1C[C@@]1(C(=O)N2CCCCC2)N=C(c2ccc(OCCCO)cc2)O[C@@H]1c1ccccc1N=[N+]=[N-]`: the composite z-score in [1] was 0.167; in assay [2], 0.101; in assay [3], -0.204; in assay [4], 0.229; in assay [5], 1.49; in [6], 1.38. Moreover, the composite z-score in assay [7] is 1.05; in assay [9] it was 0.227; in [10], 0.0505; in assay [11], 0.422; in [15], 1.73; in [17], -0.0591. In addition, the composite z-score in assay [18] is 0.244; in assay [19], 0.923; in [20] it was 0.0923. In addition, the z-score in assay [8] is -3 (inactive); in [12], -0.64 (inactive); in assay [13] it was 0.832 (inactive); in [14], 4.02 (inactive); in [16], 1.17 (inactive).
Consider `Cc1ccc(S[C@]2(C(=O)NC(C)C)CC(=O)N(Cc3ccccc3C(F)(F)F)[C@@H]2c2ccc(CO)cc2I)cc1`, for which the composite z-score is 1.01 in assay [1]; -0.685 in assay [2]; -0.0924 in [3]; -0.545 in assay [4]; -1.67 in assay [5]; 1.91 in assay [6]. Further, the composite z-score in assay [7] was 1.17; in assay [9], -0.415; in assay [10], -0.274; in assay [11], 1.13; in assay [15], 0.515; in assay [17] it was 0.0844. For the same compound, the results for the composite z-score in assay [18], in [19] and in assay [20] were -0.76, -0.669 and -0.283, respectively. In addition, the z-score in assay [8] is -0.62 (inactive); in assay [12] it was -2.32 (inactive); in [13], -4.49 (inactive); in assay [14], 1.18 (inactive); in assay [16] it was -1.73 (inactive).

These data come from PubChem BioAssay.
